From PubChem BioAssay
Active and inactive are the calls of the source.

How the values were obtained:
[1] = binders of probe aFSTL3 on microarray, primary screen, stem cell growth factor project, biochemical, small-molecule microarray, fluorescence 635/667 (AID 1064); conditions: higher = more signal;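 further: measures binding of the biotinylated anti-FSTL3 antibody to printed compounds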
[2] = binders from COS7 lysate, DM2A8 probe, primary screen, torsin A project, cell lysate, small-molecule microarray, fluorescence 635/667 (AID 1065); conditions: higher = more signal, COS7 lysate expressing mutant human TOR1A
[3] = binders of probe aFGF2 on microarray, primary screen, stem cell growth factor project, biochemical, small-molecule microarray, fluorescence 635/667 (AID 1067); conditions: higher = more signal;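 further: measures binding of biotinylated aFGF2 protein to printed compounds on slides; z-score merges feature fluorescence and signal-to-noise across triplicate slides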
[4] = binders of probe aFGF10 on microarray, primary screen, stem cell growth factor project, biochemical, small-molecule microarray, fluorescence 635/667 (AID 1071); conditions: higher = more signal;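 further: score merges 667 nm spot intensity and signal to noise from triplicate slides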
[5] = biological target: Neurogenic locus notch homolog protein 2 (Homo sapiens) (UniProt Q04721); test: Notch2 binders on small-molecule microarrays, primary screen, biochemical, small-molecule microarray, 635 nm fluorescence, stem cell growth factors (AID 1073); conditions: Notch2 binding, higher = more signal
Neurogenic locus notch homolog protein 2 (Homo sapiens), sequence (Q04721 whole entry, looked up, canonical isoform): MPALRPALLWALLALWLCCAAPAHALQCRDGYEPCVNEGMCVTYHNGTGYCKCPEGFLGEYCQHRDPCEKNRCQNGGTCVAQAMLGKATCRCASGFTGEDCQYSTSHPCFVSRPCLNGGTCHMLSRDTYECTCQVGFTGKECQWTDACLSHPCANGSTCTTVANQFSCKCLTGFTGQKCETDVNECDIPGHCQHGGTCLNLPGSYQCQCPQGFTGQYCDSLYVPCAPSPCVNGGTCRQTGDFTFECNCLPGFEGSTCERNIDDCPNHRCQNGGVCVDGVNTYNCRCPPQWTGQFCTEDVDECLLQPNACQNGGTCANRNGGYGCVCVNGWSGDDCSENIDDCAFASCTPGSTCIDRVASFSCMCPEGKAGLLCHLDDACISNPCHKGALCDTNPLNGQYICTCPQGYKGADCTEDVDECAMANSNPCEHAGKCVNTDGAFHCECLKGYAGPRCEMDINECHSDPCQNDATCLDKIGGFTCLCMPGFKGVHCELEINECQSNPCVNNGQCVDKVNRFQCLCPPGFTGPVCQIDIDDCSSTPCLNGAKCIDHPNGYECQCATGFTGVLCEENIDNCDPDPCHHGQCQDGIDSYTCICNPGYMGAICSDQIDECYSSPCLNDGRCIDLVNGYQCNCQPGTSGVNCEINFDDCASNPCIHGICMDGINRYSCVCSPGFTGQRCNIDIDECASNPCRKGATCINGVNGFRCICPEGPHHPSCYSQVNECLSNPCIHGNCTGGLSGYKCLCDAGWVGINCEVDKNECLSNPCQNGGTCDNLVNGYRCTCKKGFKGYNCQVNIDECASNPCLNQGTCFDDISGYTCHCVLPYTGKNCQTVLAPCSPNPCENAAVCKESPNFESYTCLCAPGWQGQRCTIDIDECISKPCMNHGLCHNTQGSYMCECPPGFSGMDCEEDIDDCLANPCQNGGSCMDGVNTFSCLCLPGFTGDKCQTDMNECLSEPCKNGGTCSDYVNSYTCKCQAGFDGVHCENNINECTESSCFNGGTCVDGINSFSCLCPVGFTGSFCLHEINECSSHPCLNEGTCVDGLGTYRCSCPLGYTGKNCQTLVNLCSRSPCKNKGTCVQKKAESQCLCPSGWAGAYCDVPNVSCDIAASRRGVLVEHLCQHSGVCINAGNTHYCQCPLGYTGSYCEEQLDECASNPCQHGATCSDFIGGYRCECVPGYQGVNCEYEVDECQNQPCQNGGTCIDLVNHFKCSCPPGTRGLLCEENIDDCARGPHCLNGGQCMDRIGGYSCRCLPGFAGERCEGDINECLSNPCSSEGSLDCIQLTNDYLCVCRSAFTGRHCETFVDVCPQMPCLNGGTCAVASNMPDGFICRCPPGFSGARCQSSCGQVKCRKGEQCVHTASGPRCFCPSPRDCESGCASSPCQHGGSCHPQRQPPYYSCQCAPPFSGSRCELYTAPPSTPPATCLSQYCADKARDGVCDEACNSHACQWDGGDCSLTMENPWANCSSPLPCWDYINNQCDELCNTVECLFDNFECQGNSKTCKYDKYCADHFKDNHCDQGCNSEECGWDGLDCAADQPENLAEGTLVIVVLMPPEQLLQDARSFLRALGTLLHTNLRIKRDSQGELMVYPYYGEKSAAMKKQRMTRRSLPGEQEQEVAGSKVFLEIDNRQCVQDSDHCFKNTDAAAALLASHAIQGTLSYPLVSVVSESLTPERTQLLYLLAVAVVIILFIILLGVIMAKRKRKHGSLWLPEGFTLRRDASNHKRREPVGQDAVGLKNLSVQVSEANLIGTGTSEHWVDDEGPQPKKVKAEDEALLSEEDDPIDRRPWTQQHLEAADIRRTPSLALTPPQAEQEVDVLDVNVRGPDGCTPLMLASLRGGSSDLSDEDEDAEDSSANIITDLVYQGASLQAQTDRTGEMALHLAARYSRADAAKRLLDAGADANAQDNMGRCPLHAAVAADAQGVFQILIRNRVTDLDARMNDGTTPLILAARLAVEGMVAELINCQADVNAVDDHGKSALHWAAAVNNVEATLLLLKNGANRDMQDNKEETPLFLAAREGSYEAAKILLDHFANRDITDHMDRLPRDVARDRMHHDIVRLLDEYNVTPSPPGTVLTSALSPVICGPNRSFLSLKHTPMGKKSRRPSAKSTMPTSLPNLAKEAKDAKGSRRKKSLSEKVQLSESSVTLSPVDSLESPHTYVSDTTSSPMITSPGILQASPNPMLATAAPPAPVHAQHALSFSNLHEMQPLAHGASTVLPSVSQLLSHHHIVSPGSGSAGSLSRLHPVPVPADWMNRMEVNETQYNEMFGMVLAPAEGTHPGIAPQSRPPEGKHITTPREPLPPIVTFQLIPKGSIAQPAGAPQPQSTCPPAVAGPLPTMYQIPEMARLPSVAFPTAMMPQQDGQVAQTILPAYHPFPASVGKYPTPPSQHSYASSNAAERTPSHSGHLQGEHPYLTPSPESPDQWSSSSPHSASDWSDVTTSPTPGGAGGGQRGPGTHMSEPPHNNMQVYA

[6] = biological target: Pro-neuregulin-1, membrane-bound isoform (Homo sapiens) (UniProt Q02297); test: NRG1 binders on small-molecule microarrays, primary screen, psychiatric disease protein project, biochemical, small-molecule microarray, fluorescence 635/667 (AID 1075); conditions: NRG1 binding, 635 nm fluorescence, higher = more signal;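 further: score combines 667 nm spot fluorescence with signal to noise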
Pro-neuregulin-1, membrane-bound isoform (Homo sapiens), sequence (Q02297 whole entry, looked up, the tested form may be a part, canonical isoform): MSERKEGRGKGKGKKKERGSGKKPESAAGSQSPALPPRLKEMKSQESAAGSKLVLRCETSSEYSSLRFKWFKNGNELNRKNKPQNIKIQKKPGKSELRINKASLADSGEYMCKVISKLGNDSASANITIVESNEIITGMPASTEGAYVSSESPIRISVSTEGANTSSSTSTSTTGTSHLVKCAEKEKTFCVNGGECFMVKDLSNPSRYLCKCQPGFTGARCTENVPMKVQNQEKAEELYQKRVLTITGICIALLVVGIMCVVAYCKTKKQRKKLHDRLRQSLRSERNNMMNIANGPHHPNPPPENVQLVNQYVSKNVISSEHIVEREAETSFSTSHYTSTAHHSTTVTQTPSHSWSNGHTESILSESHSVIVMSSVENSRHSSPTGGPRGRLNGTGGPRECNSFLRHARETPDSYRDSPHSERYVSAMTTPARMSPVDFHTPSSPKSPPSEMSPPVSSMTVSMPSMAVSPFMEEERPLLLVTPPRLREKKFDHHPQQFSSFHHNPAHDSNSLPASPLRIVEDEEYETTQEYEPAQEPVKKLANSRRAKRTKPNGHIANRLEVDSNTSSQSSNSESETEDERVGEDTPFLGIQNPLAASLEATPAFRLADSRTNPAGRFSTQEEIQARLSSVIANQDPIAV

[7] = system: Neuregulin-1 EGF-like domain; test: binders of neuregulin-1 EGF-like domain, primary screen, biochemical, small-molecule microarray, 635 nm fluorescence (AID 1081); conditions: small-molecule microarray binding, higher = more signal;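 further: binding of the protein to compounds printed on small-molecule microarray slides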
[8] = FRG1 promoter luciferase signal modulators, primary screen, FRG1 inhibition for FSHD, cell-based, C2C12 myotubes, firefly/Renilla luciferase, luminescence (AID 1084); conditions: higher = more signal, called active from +8 up or from −8 down
[9] = binders of probe aFST on microarray, primary screen, stem cell growth factor project, biochemical, small-molecule microarray, fluorescence 635/667 (AID 1086); conditions: higher = more signal;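 further: score merges 667 nm fluorescence with signal-to-noise of each printed compound spot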
[10] = binders of probe aHhip on microarray, primary screen, stem cell growth factor project, biochemical, small-molecule microarray, fluorescence 635/667 (AID 1087); conditions: higher = more signal;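 further: score merges spot fluorescence at 667nm with spot signal to noise ratio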

SMILES | composite z-score [1] | composite z-score [2] | composite z-score [3] | composite z-score [4] | composite z-score [5] | composite z-score [6] | composite z-score [7] | z-score [8] | composite z-score [9] | composite z-score [10]
CCOC(=O)C1=C[C@@H](C(C)(C)C)N(S(=O)(=O)c2ccc(C)cc2)[C@H]1c1ccc(Cl)c(Cl)c1 | -0.301 | 0.134 | 0.12 | 0.614 | 1.56 | 1.53 | 0.911 | -0.446 (inactive) | 0.514 | -0.236
O=C1O[C@@H](c2ccccc2)[C@@H](c2ccccc2)N2[C@@H](c3ccc(O)cc3)[C@]3(C(=O)Nc4ccc(C#CCCO)cc43)[C@@H](C(=O)O)[C@H]12 | 3.16 | 0.489 | 0.548 | 0.306 | 0.725 | 1.91 | 1.07 | -0.55 (inactive) | 2.44 | 1.69
COc1ccc(C#Cc2ccc3c(c2)[C@]2(C(=O)N3)[C@H](C(=O)N3CCc4cc(OC)c(OC)cc4C3)[C@H]3C(=O)O[C@H](c4ccccc4)[C@H](c4ccccc4)N3[C@@H]2c2ccc(OCCO)cc2)cc1 | -0.304 | 0.487 | 0.0019 | 0.817 | 1.32 | 0.213 | 1.2 | 0.239 (inactive) | 0.35 | 0.314
O=C1c2ccccc2[C@](Cc2ccccc2I)(C(=O)O)[C@H](c2ccc(CO)cc2)N1Cc1ccccc1C(F)(F)F | -0.897 | 0.17 | -0.21 | -0.278 | 0.304 | 1.62 | 1.26 | -0.524 (inactive) | -0.0423 | -0.312
C=CCN1C(=O)[C@@]2(O[C@@H](CCO)[C@H]([Si](C)(C)c3ccc(OC)cc3)[C@H]2C)c2cc(NC(C)=O)ccc21 | -0.412 | 0.299 | -0.0887 | 1.19 | 1.07 | 0.864 | 1.2 | -0.174 (inactive) | 0.55 | 0.294
COCCn1c(C(=O)N2CCCC2)cc2c1C[C@H]1CN(C(=O)c3ccccc3)[C@@](Cc3ccc(OC)cc3)(C(=O)OC)[C@@H]21 | 1.42 | 1.86 | 0.264 | 0.43 | 1.64 | 2.12 | 0.905 | -1.1 (inactive) | 0.602 | -0.0994
COCCOC(=O)N1C(=O)[C@@]2(c3cc(C#CCC(C(=O)OC)C(=O)OC)ccc31)[C@H](c1ccc(OCCO)cc1)N1[C@H](c3ccccc3)[C@H](c3ccccc3)OC(=O)[C@H]1[C@@H]2C(=O)NC[C@H](O)c1ccccc1 | -1.25 | 0.501 | -0.0272 | 1.15 | 1.45 | 0.824 | 1.28 | -0.89 (inactive) | -0.158 | -0.521
CCCC[C@H]1OB(O)C[C@H]2C1=C(C)Cn1c(=O)n(-c3ccccc3)c(=O)n12 | -0.396 | 0.383 | -0.116 | 0.365 | 0.585 | -0.0946 | 0.129 | -0.127 (inactive) | 0.292 | -0.0237
O=P(NCC1(CC2(c3ccccc3)CO2)CC1)(c1ccccc1)c1ccccc1 (stereo not given) | 0.565 | -0.856 | 0.218 | 0.315 | -0.401 | 1.06 | 0.619 | -1.59 (inactive) | -0.0087 | 0.275
C=CCOC(=O)[C@@H]1[C@H]2C(=O)O[C@H](c3ccccc3)[C@H](c3ccccc3)N2[C@H](c2ccc(OCCOC(=O)[C@H]3C[C@H]4C(=O)N[C@@H](CC(C)C)C(=O)N4[C@H]3c3cccc(OCCO)c3)cc2)[C@@]12C(=O)Nc1ccc(I)cc12 | -0.187 | 0.83 | -0.0232 | 0.81 | 0.809 | 0.71 | 1.27 | 1.6 (inactive) | 0.186 | -0.0296
C#C[C@H]1Oc2ccccc2S(=O)(=O)N2CCC[C@@H]12 | 0.246 | 0.321 | -0.116 | -0.223 | -0.564 | -0.671 | -0.344 | -0.316 (inactive) | 0.0511 | 0.0373
COC(=O)[C@@]1(Cc2ccccc2)[C@H]2c3cc(C(=O)N(C)C)n(Cc4ccccc4)c3C[C@H]2CN1C(=O)c1ccccc1 | 0.0252 | -0.705 | 0.274 | 0.747 | 1.67 | 0.614 | 1.26 | 0.273 (inactive) | 0.856 | 0.896
CC(C)C[C@@H]1NC(=O)[C@@H]2C[C@H](C(=O)NCCCCN(C)C)[C@H](c3ccc(O)cc3)N2C1=O | 0.493 | -0.202 | -0.167 | -1.02 | -1.32 | -0.343 | 0.443 | 1.92 (inactive) | -0.819 | -0.0296
Cc1ccc(S[C@]2(C(=O)NCC(C)C)CC(=O)N(Cc3ccccc3)[C@@H]2c2ccc(CO)cc2)cc1 | 0.148 | -0.674 | -0.076 | 0.146 | -0.967 | -0.431 | 0.221 | -3.05 (inactive) | 0.161 | -0.226
CCOC1=C2C(c3ccc(C)cc3)N(S(=O)(=O)c3ccc(C)cc3)CC2n2c(=O)n(-c3ccccc3)c(=O)n2C1 (stereo not given) | -0.19 | 0.475 | 0.0876 | 0.94 | 1.55 | 1.13 | 0.0031 | -3.93 (inactive) | 0.701 | -0.26
O=C1C2C=CC(C(O)CCc3ccccc3)N(Nc3ccccc3)C2C(=O)N1c1ccccc1 (stereo not given) | 0.572 | 1.83 | 0.288 | 0.83 | 1.61 | 2.09 | 1.22 | 0.0878 (inactive) | 1.15 | -0.0645
CCCC[C@@H]1C[C@H]1[C@@H](NC(=O)c1ccccc1)c1ccccc1 | 0.343 | -0.0895 | 0.15 | 0.14 | 0.18 | -0.392 | -0.303 | -0.0327 (inactive) | 1.14 | 2.02

SMILES | composite z-score [1] | composite z-score [2] | composite z-score [3] | composite z-score [4] | composite z-score [5] | composite z-score [6] | composite z-score [7] | z-score [8] | composite z-score [9] | composite z-score [10]
C[C@H]1C2[C@H](Cc3ccccc3)NC(=O)[C@]23C(=O)N[C@H](Cc2ccccc2)C(=O)N[C@H](Cc2ccccc2)C(=O)NC/C=C/CCC/C=C/C3[C@@H]2O[C@]12C (stereo not given in full) | -0.367 | 0.881 | -0.174 | 0.309 | -0.163 | 0.365 | 1.21 | 4.86 (inactive) | 0.22 | 0.154
COC(=O)[C@@]1(Cc2ccc(F)cc2)[C@H]2c3cc(C(=O)N(C)C)n(CCCNc4ccc(C(F)(F)F)cc4Cl)c3C[C@H]2CN1C(=O)c1ccccc1 | 0.785 | 0.34 | 0.311 | 0.754 | 1.75 | 1.16 | 1.27 | 0.452 (inactive) | 1.55 | -0.114
COc1ccc([Si](C)(C)[C@H]2[C@H](CC(=O)N(CCO)Cc3ccccc3)O[C@@]3(C(=O)N(Cc4cccc(N5C(=O)c6cccc7cccc5c67)c4)c4ccccc43)[C@@H]2C)cc1 | -0.184 | 0.199 | -0.0664 | 0.202 | -0.588 | 0.824 | 1.2 | -3.13 (inactive) | -0.246 | -0.236
C=C(/C(=C/C[C@@H](OC(C)=O)c1ccc(CO)o1)c1cnc2ccccc2c1)C(C)C | -0.524 | 1.53 | -0.0766 | 1.13 | 1.53 | 0.766 | 1.32 | 0.439 (inactive) | 0.284 | -0.0618
CC(C)(C)OC(=O)CC[C@@]1(C(=O)NCC(O)CO)N=C(c2ccc(OCCCO)cc2)O[C@@H]1c1ccccc1 (stereo not given in full) | 0.222 | 1.68 | -0.11 | 0.0407 | 0.739 | 1.8 | 1.35 | 1.74 (inactive) | 0.74 | 0.12
CCCNC(=O)[C@@]1(C)c2ccccc2C(=O)N(Cc2ccc(OC(F)(F)F)cc2)[C@H]1c1ccc(CO)cc1 | 0.29 | -0.0811 | 0.015 | -0.387 | -0.321 | 1.2 | 1.3 | -3.98 (inactive) | -0.337 | 0.28
Cc1c(NC(=O)/C(C#N)=C/C=C/c2ccccc2)c(=O)n(-c2ccccc2)n1C | -0.438 | -0.0022 | -0.0035 | 0.286 | 0.654 | 0.757 | 0.825 | 4.07 (inactive) | 0.003 | 0.237
CN1C(=O)C2C=CC(C(O)C3=C[C@H]4C[C@@H](C3)C4(C)C)N(Nc3ccc([N+](=O)[O-])cc3[N+](=O)[O-])C2C1=O (stereo not given in full) | 0.574 | 0.156 | 0.15 | 0.733 | 1.66 | 1.51 | 1.33 | 0.0285 (inactive) | 0.642 | 0.0826
CC(=O)NCCCC[C@@H]1NC(=O)[C@@H]2C[C@H](C(=O)NCCCCCC[N+](C)(C)C)[C@H](c3cccc(OCCO)c3)N2C1=O | -0.0722 | 1.23 | -0.0098 | 0.498 | 0.0496 | 1.52 | 1.35 | 3.12 (inactive) | 0.715 | -0.0296
C=C[C@H](OC)[C@@H](OC(=O)Nc1ccc(SC)cc1)c1ccc(OCCO)cc1 | 0.0168 | 0.594 | -0.0307 | 0.778 | -0.21 | 0.121 | 1.41 | 5.3 (inactive) | -0.0503 | -0.249
O=C1[C@H]2C=C(Br)[C@H](C[C@@H]2OCCOCCO)[C@@]12CO2 | 0.0321 | -0.0798 | -0.103 | 0.373 | 0.473 | -0.151 | 0.437 | -0.0763 (inactive) | 0.0751 | -0.0994
O=[N+]([O-])c1ccc(C[n+]2ccc(CCCO)cc2)o1 | 0.138 | 0.218 | 0.0609 | 0.758 | 1.53 | 0.856 | 1.29 | 0.472 (inactive) | 0.181 | 0.251
C=CCOC(=O)[C@H]1[C@@H]2C(=O)O[C@@H](c3ccccc3)[C@@H](c3ccccc3)N2[C@@H](c2ccc(OCCOC(=O)[C@@H]3C[C@@H]4C(=O)NCC(=O)N4[C@@H]3c3ccc(O)cc3)cc2)[C@]12C(=O)Nc1ccc(I)cc12 | -0.321 | 0.335 | 0.0364 | 0.438 | 0.93 | 1.17 | 1.27 | -0.0667 (inactive) | 0.317 | 0.107
COc1ccccc1CN1C(=O)c2ccccc2[C@](Cc2ccccc2I)(C(=O)NC2CC2)[C@@H]1c1ccc(CO)cc1 | -0.532 | 0.46 | 0.0673 | 0.531 | 1.32 | 0.949 | 1.42 | -2.86 (inactive) | 0.653 | 0.136
Cc1ccc(S[C@]2(C(=O)NCC(F)(F)F)CC(=O)N(C3Cc4ccccc4C3)[C@@H]2c2ccc(CO)cc2I)cc1 | 1.27 | 0.0708 | -0.11 | -0.433 | -0.929 | 0.569 | 0.455 | -0.92 (inactive) | -0.265 | 0.0024
COCCOC(=O)N1C(=O)[C@@]2(c3cc(C#CCC(C(=O)OC)C(=O)OC)ccc31)[C@H](c1ccccc1OCCO)N1[C@H](c3ccccc3)[C@H](c3ccccc3)OC(=O)[C@H]1[C@@H]2C(=O)Nc1nc2ccccc2s1 | -0.144 | 1.2 | -0.0335 | 1.19 | 1.2 | 1.37 | 1.06 | 0.0053 (inactive) | 0.417 | 0.417
